Measurements reported in the supplement of paper PMC9694430.

Key:
Experiment in all cases: thermal shift delta Tm vs DMSO control; higher = stronger stabilization (binding)
Settings in all cases: 12.5 µM; protein concentration 2 µM
LOC_OS01G01410-cb001 = tested on: LOC_OS01G01410-cb001
How it was run: (§1)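 Rice kinase domain constructs were expressed in E. coli, purified, and tested by differential scanning fluorimetry with compound added in DMSO. Each well of a 96-well plate held 19.5 μl of 2 μM kinase in 100 mM potassium phosphate pH 7.5, 150 mM NaCl, 10% glycerol and 5 × SYPRO Orange, and fluorescence was read from 25°C to 95°C at 0.05°C/s. The melting temperature shift is the mean of triplicates, taken against protein with DMSO alone after Boltzmann fitting.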

LOC_OS01G02750-cb003 = tested on: LOC_OS01G02750-cb003
How it was run: as §1

LOC_OS01G10900-cb004 = tested on: LOC_OS01G10900-cb004
How it was run: as §1

LOC_OS01G13800-cb001 = tested on: LOC_OS01G13800-cb001
How it was run: as §1

LOC_OS01G14860-cb001 = tested on: LOC_OS01G14860-cb001
How it was run: as §1

LOC_OS01G21960-cb002 = tested on: LOC_OS01G21960-cb002
How it was run: as §1

LOC_OS01G39600-cb002 = tested on: LOC_OS01G39600-cb002
How it was run: as §1

LOC_OS01G48390-cb002 = tested on: LOC_OS01G48390-cb002
How it was run: as §1

LOC_OS01G51400-cb002 = tested on: LOC_OS01G51400-cb002
How it was run: as §1

LOC_OS01G52050-cb004 = tested on: T1, LOC_OS01G52050-cb004
T1 sequence (whole entry): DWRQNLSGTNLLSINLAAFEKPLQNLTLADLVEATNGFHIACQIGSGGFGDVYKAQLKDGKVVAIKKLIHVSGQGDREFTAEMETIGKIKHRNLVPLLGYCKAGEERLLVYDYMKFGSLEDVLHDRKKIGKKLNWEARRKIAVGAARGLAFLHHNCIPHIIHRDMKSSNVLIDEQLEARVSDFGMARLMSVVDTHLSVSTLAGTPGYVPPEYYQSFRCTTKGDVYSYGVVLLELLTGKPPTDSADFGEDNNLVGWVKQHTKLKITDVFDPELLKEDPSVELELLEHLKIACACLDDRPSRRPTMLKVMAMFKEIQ
How it was run: as §1

LOC_OS01G57100-cb003 = tested on: LOC_OS01G57100-cb003
How it was run: as §1

LOC_OS01G60330-cb001 = tested on: LOC_OS01G60330-cb001
How it was run: as §1

LOC_OS01G60700-cb002 = tested on: LOC_OS01G60700-cb002
How it was run: as §1

LOC_OS01G63280-cb003 = tested on: LOC_OS01G63280-cb003
How it was run: as §1

LOC_OS01G67340-cb003 = tested on: LOC_OS01G67340-cb003
How it was run: as §1

LOC_OS01G70970-cb002 = tested on: LOC_OS01G70970-cb002
How it was run: as §1

LOC_OS02G07810-cb001 = tested on: LOC_OS02G07810-cb001
How it was run: as §1

LOC_OS02G08530-cb003 = tested on: LOC_OS02G08530-cb003
How it was run: as §1

LOC_OS02G14120-cb001 = tested on: LOC_OS02G14120-cb001
How it was run: as §1

LOC_OS02G17970-cb001 = tested on: LOC_OS02G17970-cb001
How it was run: as §1

| Compound | thermal shift delta Tm (LOC_OS01G01410-cb001) [°C] | thermal shift delta Tm (LOC_OS01G02750-cb003) [°C] | thermal shift delta Tm (LOC_OS01G10900-cb004) [°C] | thermal shift delta Tm (LOC_OS01G13800-cb001) [°C] | thermal shift delta Tm (LOC_OS01G14860-cb001) [°C] | thermal shift delta Tm (LOC_OS01G21960-cb002) [°C] | thermal shift delta Tm (LOC_OS01G39600-cb002) [°C] | thermal shift delta Tm (LOC_OS01G48390-cb002) [°C] | thermal shift delta Tm (LOC_OS01G51400-cb002) [°C] | thermal shift delta Tm (LOC_OS01G52050-cb004) [°C] | thermal shift delta Tm (LOC_OS01G57100-cb003) [°C] | thermal shift delta Tm (LOC_OS01G60330-cb001) [°C] | thermal shift delta Tm (LOC_OS01G60700-cb002) [°C] | thermal shift delta Tm (LOC_OS01G63280-cb003) [°C] | thermal shift delta Tm (LOC_OS01G67340-cb003) [°C] | thermal shift delta Tm (LOC_OS01G70970-cb002) [°C] | thermal shift delta Tm (LOC_OS02G07810-cb001) [°C] | thermal shift delta Tm (LOC_OS02G08530-cb003) [°C] | thermal shift delta Tm (LOC_OS02G14120-cb001) [°C] | thermal shift delta Tm (LOC_OS02G17970-cb001) [°C] |
| --- | --- | --- | --- | --- | --- | --- | --- | --- | --- | --- | --- | --- | --- | --- | --- | --- | --- | --- | --- | --- |
| Cc1cn(-c2cc(NC(=O)c3ccc(C)c(Nc4nccc(-c5cccnc5)n4)c3)cc(C(F)(F)F)c2)cn1 [Nilotinib (AMN-107)] | 1.05 | 0.56 | 0.78 | -0.11 | 0.32 | 0.28 | 0.67 | 0.45 | 0.48 | -0.02 | 0.85 | 1.29 | 0.99 | 0.49 | -0.08 | 0.3 | 0.5 | 0.55 | 0.37 | 0.01 |
| Cc1n[nH]c2ncc(C(=O)N3CCC[C@H]3c3ccc(Cl)cc3)cc12 | 0.63 | 0.98 | 0.41 | 0.18 | 4.68 | 0.38 | 0.88 | 0.19 | 0.21 | 3.46 | 0.92 | 0.11 | 0.24 | 0.09 | 0.25 | 0.34 | -0.7 | 1.34 | 1.35 | 0.38 |
| N#Cc1ccc(-c2c(-c3ncn[nH]3)sc(N3CCOCC3)c2C#N)c(F)c1 | 0.3 | 0.97 | 4.91 | 0.46 | 0.41 | 1.16 | 0.28 | 0.62 | 0.12 | 0.29 | 0.86 | 1.05 | 1.22 | 0.44 | 0.56 | 0.2 | 0.75 | 0.69 | 1.41 | 1.24 |
| Cc1ncc(CO)c(CO)c1O [Pyridoxine] | -0.03 | 0.64 | 0.29 | -0.11 | 0.24 | 0.13 | -0.13 | 0.22 | 0.06 | 4.05 | -0.85 | -0.2 | -0.29 | -0.26 | 0.08 | 0.33 | -0.63 | 0.26 | 0.41 | 0.66 |
| COc1cc2ncnc(Oc3ccc(CC(=O)Nc4cnn(C(C)C)c4)cc3)c2cc1OC | 0.27 | 0 | 0.09 | -0.43 | 0.03 | 0.08 | -1.25 | 0.97 | 0.22 | -0.1 | 0.71 | 0.05 | 1.1 | 0.13 | -0.21 | 0.47 | 0.52 | 0.53 | 0.06 | 0.84 |
| COc1ccc2[nH]cc(/C=C3\C(=O)Nc4ccc(NC(=O)CCN5CCCCC5)cc43)c2c1 | 0.24 | 1.49 | 0.91 | 1.6 | 2.18 | 1.64 | 0.22 | 0.82 | 0.58 | 0.72 | 0.21 | 1.51 | 1.62 | 1.06 | 1.09 | 0.85 | 0.83 | 1.82 | 1.59 | 1.88 |
| O=c1nc(N2CCOCC2)oc2c(-c3cccc4c3sc3ccccc34)cccc12 | 0.12 | -0.86 | 3.3 | -0.44 | 0.6 | 0.45 | -0.5 | 0.27 | -0.4 | 1.17 | 1.63 | -0.13 | -0.9 | -1.32 | -1.09 | -0.38 | -1.31 | 0.23 | 0.11 | -0.76 |
| O=C1NC(=O)/C(=C/c2ccc3nccc(-c4ccncc4)c3c2)S1 | 1.21 | 0.63 | 0.95 | 0.37 | 0.98 | 0.96 | 1.76 | 0.2 | 0.08 | 0.79 | 0.39 | 0.51 | 0.74 | -0.17 | 0.62 | 0.07 | 0.58 | 0.62 | 3.14 | 0.7 |
| COc1cc2ncnc(Nc3ccc(O)c(Br)c3)c2cc1OC | 1.47 | -0.02 | 0.65 | -0.02 | 0.9 | 0.93 | -1.06 | 3 | 0.29 | 1.31 | 0.74 | 0.32 | 1.72 | 0.92 | 0.7 | 0.81 | 0.81 | 1.8 | 7.45 | 1.06 |
| Cc1cc(Nc2nc(N[C@@H](C)c3ncc(F)cn3)ncc2Cl)[nH]n1 | 4.53 | 2.77 | 0.35 | -0.03 | 2.85 | 2.53 | 4.56 | 6.25 | 0.55 | 0.71 | 1.57 | 4.82 | 0.28 | 1.3 | -0.24 | 2.3 | 0.96 | 2.02 | 8.03 | 0.48 |
| COc1ccc(CCNCc2ccc(OCc3ccc(Cl)nc3)c(OC)c2)cc1OC | 0.02 | 0.3 | 0.52 | 0.46 | 0.35 | 0.01 | 0.48 | 0.52 | -0.03 | -0.18 | 1.03 | 0.8 | 0.19 | -0.28 | 0.24 | 0.23 | 0.28 | 0.56 | 0.14 | 0.22 |
| CC(C)(C)NC(=O)c1cncn1C1CCN(c2ccc(-c3nnc(C(F)(F)F)o3)cn2)CC1 | 0.22 | 0.89 | 0.11 | -0.25 | 0.2 | 0.13 | -0.63 | 0.3 | 0.06 | 0.97 | -0.21 | 0.32 | -0.26 | -0.16 | 0.05 | 0.37 | -1.16 | 0.52 | 0.95 | -0.2 |
| C=C(C)[C@@H]1CC[C@]2(C)CC[C@]3(C)[C@H](CC[C@@H]4[C@@]5(C)CC[C@H](O)C(C)(C)[C@@H]5CC[C@]43C)[C@@H]12 [Lupeol] | 0.2 | 0.62 | 0.32 | 0.74 | 0.11 | 0.67 | 0.07 | -0.09 | -0.11 | 0.44 | 0.67 | -0.59 | 0.65 | 0.13 | 0.51 | -0.32 | 1 | 0.21 | -0.18 | -0.66 |
